Laboratory results from PubChem BioAssay (NCI).
About 79,000 compounds went through this panel and 15% of them were active in at least one assay; those are over-represented in the sample as a whole. Rule as the data show it: active = growth inhibition above about 70%; inactive = the rest. Where a SMILES comes first, the peptide text is derived from it. Bridges are numbered along the chain shown (N, C = ends). [ ]: non-standard residue; d: D form. The star is where a group is joined. ξ: configuration not given here. PhAc = O=C(Cc1ccccc1)*; ξP = O=C(O)C1CCCN1

Experiments:
[1] = NCI Yeast Anticancer Drug Screen. Data for the rad50 strain (AID 155);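 also: 0% = growth of vehicle-only cultures of the same strain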; conditions: S. cerevisiae rad50 strain growth inhibition; at 50.0 µM; active compounds read high
Method in brief: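 DNA repair mutant yeast, compound exposure, growth read-out; inhibition is taken relative to vehicle.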

[2] = NCI Yeast Anticancer Drug Screen. Data for the mec2-1 strain (AID 157); conditions: S. cerevisiae mec2-1 strain, at 50.0 µM, active compounds read high
Method in brief: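 Vehicle-treated cultures served as reference for growth inhibition of compound-exposed mec2-1 yeast.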

[3] = NCI Yeast Anticancer Drug Screen. Data for the sgs1 mgt1 strain (AID 161);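 also: 0% = growth of cultures given vehicle only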; conditions: S. cerevisiae sgs1 mgt1 strain, at 50.0 µM, active compounds read high
Method in brief: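 Inhibition of yeast growth, normalised to vehicle-treated controls, is reported for a strain bearing genetic alterations in DNA damage repair.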

[4] = NCI Yeast Anticancer Drug Screen. Data for the cln2 rad14 strain (AID 165);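 also: 0% = growth equal to vehicle treated cultures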; conditions: S. cerevisiae cln2 rad14 strain, at 50.0 µM, active compounds read high
Method in brief: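 Each compound was tested on cln2 rad14 yeast. Inhibition of growth was calculated against vehicle-exposed controls.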

[5] = NCI Yeast Anticancer Drug Screen. Data for the bub3 strain (AID 167); conditions: S. cerevisiae bub3 mutant strain, at 50.0 µM, active compounds read high
Method in brief: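 In this screen, a yeast mutant lacking normal mitotic checkpoint function is challenged with compound. Relative growth versus vehicle gives the inhibition value.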

[6] = NCI Yeast Anticancer Drug Screen. Data for the mlh1 rad18 strain (AID 175); conditions: S. cerevisiae mlh1 rad18 strain growth inhibition; at 50.0 µM; active compounds read high
Method in brief: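 Vehicle-treated cultures served as the reference for growth inhibition in a yeast strain carrying DNA damage repair alterations exposed to each compound.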

Measured: growth inhibition

CCN(CC)CCNC(=O)c1ccc(NCN2C(=O)NC(c3ccccc3)(c3ccccc3)C2=O)cc1
inactive: [1] -24.1% | [2] 3.4% | [3] 8.45% | [4] 26.3% | [5] 15.7% | [6] 50.8%

CC(=O)Nc1ccc(OC(C)=O)cc1
inactive: [1] 14.4% | [2] -0.85% | [3] 3.55% | [4] 20.5% | [5] 2.7% | [6] 24.4%

CCSc1cc(=O)n(C)c(=O)n1C
inactive: [1] 13.6% | [2] 7.15% | [3] 21.3% | [4] 4.55% | [5] 5.25% | [6] -10.5%

O=C(Cc1ccccc1)N[C@@H]1COC(=O)C2CCCN2C(=O)[C@@H]2CCCN2C1=O (stereo not given in full) (PhAc-[dS]-Pro-[ξP]; ester 1-C)
inactive: [1] -11.6% | [2] -1.7% | [3] 4.25% | [4] 27.4% | [5] 12.3% | [6] 0.65%

C=C1CCCCCCCCC/C=C/1SCCCSC
inactive: [1] 5.6% | [2] 26.4% | [3] -31.6% | [4] -17.9% | [5] -19% | [6] -20.2%

COC(CN(C)C(=S)Nc1cccc2ccccc12)OC
inactive: [1] -31.9% | [2] -74% | [3] -23.6% | [4] -11.7% | [5] -6.2% | [6] -30.9%

CCOC(=O)C(C)Oc1ccc(Cl)cc1 (stereo not given)
inactive: [1] -7.85% | [2] -14.9% | [3] -13.1% | [4] -44.1% | [5] -6.3% | [6] 1.8%

CSc1nc2c(c(O)c(C)c(=O)n2C2OCC(OC(C)=O)C(OC(C)=O)C2OC(C)=O)c(=O)n1C (stereo not given)
inactive: [1] 10.6% | [2] -26.5% | [3] -15.7% | [4] 2.9% | [5] 2.2% | [6] -1.3%

O=C(O)C#Cc1ccccc1[N+](=O)[O-]
inactive: [1] 21.1% | [2] 25.1% | [3] 11.3% | [4] -15.4% | [5] 14.9% | [6] 9.35%

CC(=O)NNc1ncc(C(=O)/C=C/c2ccccc2C)s1
inactive: [1] 31.1% | [2] 16.1% | [3] 12.5% | [4] 29.1% | [5] 22.3% | [6] 36.6%

CCC1(C#N)N=C(c2ccccc2)c2ccccc2N1C(=O)Oc1ccccc1 (stereo not given)
inactive: [1] 3.65% | [2] 2.65% | [3] -9.7% | [4] -15.7% | [5] 11.1% | [6] 19.6%

COc1ccc(OC)c2c(Nc3ccc(S(=O)(=O)O)c4cc(S(=O)(=O)O)cc(S(=O)(=O)O)c34)cc(C)nc12
inactive: [1] 2.5% | [2] -6.4% | [3] 9.25% | [4] 3.1% | [5] 6.8% | [6] 10.9%

Cc1c(Cl)c(C)c(Cc2c(C)c(Cl)c(C)c(Cl)c2O)c(O)c1Cl
inactive: [1] -4.7% | [2] -40.4% | [3] -20.6% | [4] -11.7% | [5] -5.2% | [6] -5.9%

CCCOC(=O)c1c(Cl)c(Cl)c(Cl)c(Cl)c1C(=O)OCCC
inactive: [1] 12.8% | [2] -20.8% | [3] 4.8% | [4] -3.05% | [5] -15.2% | [6] 8.3%

O=S(=O)(N1CCOCC1)N1CCOCC1
inactive: [1] -3.9% | [2] -7.7% | [3] -3.55% | [4] -25.6% | [5] 25.6% | [6] 3.85%

CCOC(=O)N1CCN(C(=O)OCC)C(C)C1 (stereo not given)
inactive: [1] 4.45% | [2] -0.7% | [3] -8.8% | [4] -20.1% | [5] 6.35% | [6] -8.6%

COC(CCCl)c1ccc(C)cc1 (stereo not given)
inactive: [1] -9.4% | [2] -66.4% | [3] -24% | [4] 3.8% | [5] -29.9% | [6] 1.8%

COc1ccc2oc3cc(NCCN(C)C)ccc3c(=O)c2c1
inactive: [1] -4.65% | [2] -21.7% | [3] -25.6% | [4] 15.9% | [5] -19.9% | [6] -19.3%

CCCC(=O)c1c(C)cc(C)cc1C
inactive: [1] -6.6% | [2] -19.7% | [3] -24.4% | [4] 9.45% | [5] -7.55% | [6] 11.1%

CC#CCOC(=O)c1ccccc1OC(C)=O
inactive: [1] 27.8% | [2] -1.75% | [3] 23.9% | [4] 9.7% | [5] 26.9% | [6] 19.1%
